The list is not random: actives were taken first. Their share in the collection is about 2.4%.
Pol kappa inh – blocks human DNA polymerase kappa activity; 400,000 tested, 0.53% active; purified Pol kappa, fluorescent DNA synthesis assay, 10 min; Q9UBT6; Potency, µM (series often up to 107 µM), for inactives: top-dose activity, negative = inhibition, hits mostly inhibitors; AID 588579; also: % is scaled to controls: 0 for no effect and ±100 for the full control effect
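10 nM Pol kappa was preincubated with compounds for 15 min at room temperature. Reaction started with 50 nM (final) substrate. Fluorescence read kinetically at 0 and 10 min.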
WRN inhibitor – blocks human WRN helicase; Potency, µM (highest dose often 114 µM), without a hit: at the top dose activity change, negative = inhibition, usual class: inhibitors; WRN helicase unwinding, fluorescent forked duplex, kinetic; AID 651768; 360,000 tested, 0.46% active; also: % is scaled to controls: 0 for no effect and ±100 for the full control effect; nearly all actives have a fitted effect of over 55% in size
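Fluorescence dequenching readout, ex 525 nm/em 598 nm, kinetic mode: forked duplex DNA (100 nM final) with adjacent fluorophore and quencher unwound by WRN (20 nM final) with 2 mM ATP. Compound preincubation 15 min, room temperature.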
FEN1 inh – inhibitors of human flap endonuclease 1; 390,000 tested, 0.35% active; Recombinant FEN1 flap cleavage, fluorescence, 15 min; P39748; Potency, µM (highest dose often 114 µM), for inactives: at the highest dose activity change, negative = inhibition, most hits filed as inhibitors; also: % is scaled to controls: 0 for no effect and ±100 for the full control effect; nearly all actives have a fitted effect of over 65% in size
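Potency values derive from four-parameter Hill fits of normalized qHTS data. The reaction used 10 nM FEN1 preincubated 15 min at room temperature with compound, then 50 nM DNA substrate, read at 0 and 15 min.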
Pol iota inh – DNA polymerase iota (human) inhibition; Pol iota fluorescent replication assay, 10 min; Potency, µM (titrated, usually from 115 µM), for the others: at the highest dose activity, negative = inhibition, hits mostly inhibitors; 390,000 tested, 1% active; AID 588590
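Pol iota at 10 nM preincubated 15 min with compounds at room temperature; reaction started with fluorescent substrate, 50 nM final. Fluorescence read kinetically at 0 and 10 min; buffer-only wells as negative control.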
POLH inh – blocks human DNA polymerase eta activity; Q9Y253; recombinant Pol eta, fluorescent DNA replication assay; Potency, µM (series often up to 114 µM), without a hit: at the highest dose activity change, negative = inhibition, actives largely listed as inhibitors; 390,000 tested, 1.2% active; AID 588591; also: % is scaled to controls: 0 for no effect and ±100 for the full control effect
Target sequence (Q9Y253 whole entry, looked up): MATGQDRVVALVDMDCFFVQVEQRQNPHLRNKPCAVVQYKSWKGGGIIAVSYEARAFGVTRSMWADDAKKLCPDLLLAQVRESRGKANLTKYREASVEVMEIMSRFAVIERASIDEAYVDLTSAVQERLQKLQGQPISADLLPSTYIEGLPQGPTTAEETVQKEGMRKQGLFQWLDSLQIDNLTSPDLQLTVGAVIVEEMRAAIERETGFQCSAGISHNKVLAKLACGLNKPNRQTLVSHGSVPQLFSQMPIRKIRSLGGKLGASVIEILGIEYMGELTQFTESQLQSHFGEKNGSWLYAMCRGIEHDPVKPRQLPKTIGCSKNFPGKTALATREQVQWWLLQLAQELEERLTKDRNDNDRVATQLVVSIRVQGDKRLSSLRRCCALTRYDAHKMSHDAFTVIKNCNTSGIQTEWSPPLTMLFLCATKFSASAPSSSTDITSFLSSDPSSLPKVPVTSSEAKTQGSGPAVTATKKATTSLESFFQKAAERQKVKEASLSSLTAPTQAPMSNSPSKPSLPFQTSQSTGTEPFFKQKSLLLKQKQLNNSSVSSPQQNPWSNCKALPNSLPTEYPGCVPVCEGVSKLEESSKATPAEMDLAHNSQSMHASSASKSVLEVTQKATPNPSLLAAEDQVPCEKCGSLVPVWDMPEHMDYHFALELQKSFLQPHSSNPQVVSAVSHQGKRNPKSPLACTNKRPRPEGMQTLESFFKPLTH
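Pol eta at 10 nM preincubated with compounds 15 min at room temperature; reaction started with fluorescent substrate (50 nM final) and read kinetically at 0 and 10 min.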
POLB inh – blocks human DNA polymerase beta activity; Pol beta primer extension/strand displacement, fluorescence kinetic; AID 485314; 340,000 tested, 1.3% active; P06746; Potency, µM (series often up to 114 µM), for the others: at the highest dose activity change, negative = inhibition, most hits filed as inhibitors; also: % is scaled to controls: 0 for no effect and ±100 for the full control effect
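Homogeneous kinetic assay of primer extension and strand displacement by 10 nM Pol beta, preincubated 15 min at room temperature with compound before 50 nM substrate (final) was added. Read at 0 and 10 min; four-parameter Hill fit.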
Numbers without * were called inactive; ? = inconclusive; . = no result shown; [ ] = remark or other dose. Calls follow the shape of the dose curve; as a rule, active = well fitted curve in the direction sought with a large enough effect; inconclusive = small, poorly fitted or top-dose-only effect, or another doubt; inactive = no such curve, though single readings can be large; an effect the other way counts as inactive or inconclusive. Potency is read from the fitted curve at half-maximal effect.

SMILES	Pol kappa inh	WRN inhibitor	FEN1 inh	Pol iota inh	POLH inh	POLB inh
O=C(O)c1ccc(/C=N/NC(=O)c2cc3c(ccc4ccccc43)o2)cc1	-34%	3%	?	?	?	40µM*
O=C(c1ccco1)N1CCN(c2ncccn2)CC1	2%	7%	-2%	-10%	-11%	20%
COc1cccc(C2C3=C(N=c4s/c(=C\c5ccc(O)cc5)c(=O)n42)c2ccccc2CC3)c1OC (configuration not stated)	-8%	1%	-1%	4%	-15%	6%
CS(=O)(=O)c1ccc(C(=O)OCC(=O)N2CC(=O)Nc3ccccc32)cc1[N+](=O)[O-]	-3%	.	9%	50µM*	.	.
O=C(Nc1ccc(F)cc1)C(c1ccncc1)N1CCN(C(=O)c2ccco2)CC1 (configuration not stated)	.	4%	.	.	.	.
O=CCCCC=O	1%[60.1 µM]	.	.	.	.	.
Cc1nnc(N/N=C\c2ccc(-c3ccccc3[N+](=O)[O-])o2)n1N	-18%	3%[11.6 µM]	-14%	4µM*	-10%	3%
Nc1nc(Nc2ccccc2)nc2ccccc12	-9%	0%	-9%	-17%	-10%	19%
O=[N+]([O-])c1ccccc1S(=O)(=O)N1CCSCC1	2%	4%	-15%	17%	89µM*	.
Cc1ccc(S(=O)(=O)NCC(=O)N(CC(=O)NCC2CCCO2)Cc2ccccc2)cc1 (configuration not stated)	0%	-1%	1%	9%	-11%	-1%
Cc1cc([N+](=O)[O-])c2[nH]c(C(=O)N/N=C/c3ccccc3C(=O)O)c(-c3ccccc3)c2c1	-7%	?	?	21%	45µM*	28µM*
COc1ccccc1C(=O)NCC(=O)N/N=C/c1cc(Br)ccc1OC(=O)/C=C\c1ccco1	32µM*	1%[11.6 µM]	?	?	-8%	-5%
C[N+](C)(C)c1ccc(/C=C/c2ccnc3ccccc23)cc1	-41%	.	45µM*	31%	.	.
CCC(=O)O[C@H]1C(O[C@@H]2C(C)[C@H](O[C@H]3C[C@@](C)(OC)C(O)C(C)O3)C(C)C(=O)OC(CC)[C@@](C)(O)C(O)[C@H](C)C(=O)C(C)C[C@]2(C)O)OC(C)CC1N(C)C (some centres not stated)	32µM*	.	.	.	.	.
COc1ccccc1CNC(=O)/C=C/c1ccc(Br)o1	-20%	-15%	5%	?	-10%	8.9µM*
COc1nc(-c2ccccc2)ccc1-c1noc(-c2ccccc2Br)n1	?	.	2%	?	-21%	-16%
COc1ccccc1NS(=O)(=O)c1cc(NC(=O)c2cccc(S(=O)(=O)N(C)C)c2)ccc1N1CCOCC1	2%	-10%	-2%	5%	-15%	.
Cc1c(NC(=O)c2ccco2)cccc1-c1nc2cccnc2s1	-19%	-14%[57.1 µM]	6%	?	45µM*	-4%
COc1ccccc1/C=C/C=N/n1c(-c2n[nH]c3c2CCC3)n[nH]c1=S	-27%	-5%	-7%	26%	?	7.9µM*
Cc1ccc(NC(=O)C2CCN(S(=O)(=O)c3c(C)noc3C)CC2)c(C)c1	-16%	.	16%	12%	-14%	3%
O=c1c2cc([N+](=O)[O-])cc([N+](=O)[O-])c2[nH]n1-c1ccccc1	-11%	-19%	-11%	?	?	-8%
O=C1CC(c2cccs2)Sc2nc3ccccc3n21 (configuration not stated)	2%	-2%[57.1 µM]	-4%	-10%	-6%	-27%
O=C(N/N=C\c1ccc(Br)o1)C1COc2ccccc2O1 (configuration not stated)	-74%	-15%[11.6 µM]	10%	45µM*	45µM*	35µM*
Cc1cc(NC(=O)CSCC(=O)OCC(=O)c2ccc(Br)cc2)no1	.	4%	.	.	-5%	.
N/C(=N\N=C\c1ccnc2ccccc12)SC1CC(=O)N(c2ccc(Br)cc2)C1=O (configuration not stated)	-5%	0%	1%	3%	25µM*	?
O=c1oc2ccccc2cc1-c1nc(-c2cccs2)no1	-17%[60.1 µM]	.	16%	5%	-9%	-9%
C=C1c2cccc(O)c2C(O)=C2C(=O)[C@]3(O)C(O)=C(C(N)=O)C(=O)C(N(C)C)C3C(O)C12 (some centres not stated)	4µM*	.	.	.	.	.
COc1ccc(Cl)c(Cn2cnc3c(cnn3C(C)(C)C)c2=O)c1F	8%	.	21%	6%	.	.
